Only a selection was taken, and the strongest signals are over-represented in it overall.
How the values were obtained:
Assay in all cases: glycan array binding signal (z-score within array); higher = stronger binding
Conditions in all cases: glycan notation: IUPAC condensed, linker removed
[1] = target: Fuc(a1-2)Gal(b1-3)GlcNAc(b1-2)Man(a1-3)[Fuc(a1-2)Gal(b1-3)GlcNAc(b1-2)Man(a1-6)]Man(b1-4)GlcNAc(b1-4)[Fuc(a1-6)]GlcNAc
In short: (§1)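 Arrays were curated from the Consortium for Functional Glycomics database, 3228 in total, and kept only where the protein sequence was available. Binding is expressed as a within-array Z-score. This score was averaged across arrays of the same protein sequence at different concentrations or buffers and across linkers, and negative values can be read as non-binding.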

[2] = target: Fuc(a1-2)Gal(b1-3)GlcNAc(b1-3)[Neu5Ac(a2-6)Gal(b1-4)GlcNAc(b1-6)]Gal(b1-4)Glc
In short: as §1

[3] = target: Fuc(a1-2)Gal(b1-4)GlcNAc(b1-2)[Fuc(a1-2)Gal(b1-4)GlcNAc(b1-4)]Man(a1-3)[Fuc(a1-2)Gal(b1-4)GlcNAc(b1-2)Man(a1-6)]Man(b1-4)GlcNAc(b1-4)GlcNAc
In short: as §1

[4] = target: Fuc(a1-2)Gal(b1-4)GlcNAc(b1-6)GalNAc
In short: as §1

[5] = target: Fuc(a1-2)Gal6S(b1-3)GlcNAc6S
In short: as §1

[6] = target: Fuc(a1-2)[Gal(a1-3)]Gal(b1-3)GlcNAc(b1-2)Man(a1-3)[Fuc(a1-2)[Gal(a1-3)]Gal(b1-3)GlcNAc(b1-2)Man(a1-6)]Man(b1-4)GlcNAc(b1-4)GlcNAc
In short: as §1

[7] = target: Fuc(a1-2)[Gal(a1-3)]Gal(b1-3)GlcNAc(b1-6)GalNAc
In short: as §1

[8] = target: Fuc(a1-2)[Gal(a1-3)]Gal(b1-4)GlcNAc
In short: as §1

[9] = target: Fuc(a1-2)[Gal(a1-3)]Gal(b1-4)[Fuc(a1-3)]GlcNAc(b1-3)GalNAc
In short: as §1

[10] = target: Fuc(a1-2)[GalNAc(a1-3)]Gal(b1-4)GlcNAc(b1-2)Man(a1-3)[Fuc(a1-2)[GalNAc(a1-3)]Gal(b1-4)GlcNAc(b1-2)Man(a1-6)]Man(b1-4)GlcNAc(b1-4)[Fuc(a1-6)]GlcNAc
In short: as §1

[11] = target: Fuc(a1-2)[GalNAc(b1-3)]Gal
In short: as §1

Fuc(a1-4)GlcNAc = target: Fuc(a1-4)GlcNAc
In short: as §1

[12] = target: Gal(a1-3)Gal(b1-3)[Fuc(a1-4)]GlcNAc(b1-2)Man(a1-3)[Gal(a1-3)Gal(b1-3)[Fuc(a1-4)]GlcNAc(b1-2)Man(a1-6)]Man(b1-4)GlcNAc(b1-4)GlcNAc
In short: as §1

Gal(a1-3)GalNAc = target: Gal(a1-3)GalNAc
In short: as §1

Gal(b1-3)Gal(b1-4)GlcNAc = target: Gal(b1-3)Gal(b1-4)GlcNAc
In short: as §1

[13] = target: Gal(b1-3)GlcNAc(a1-6)Gal(b1-4)GlcNAc
In short: as §1

[14] = target: Gal(b1-3)GlcNAc(b1-3)Gal(b1-4)GlcNAc(b1-2)Man(a1-3)[Gal(b1-3)GlcNAc(b1-3)Gal(b1-4)GlcNAc(b1-2)Man(a1-6)]Man(b1-4)GlcNAc(b1-4)GlcNAc
In short: as §1

[15] = target: Gal(b1-3)GlcNAc(b1-6)Gal(b1-4)GlcNAc
In short: as §1

[16] = target: Gal(b1-3)GlcNAc(b1-6)GalNAc
In short: as §1

Gal(b1-4)Gal = target: Gal(b1-4)Gal
In short: as §1

Gal(b1-4)Glc6S = target: Gal(b1-4)Glc6S
In short: as §1

[17] = target: Gal(b1-4)GlcNAc(a1-6)Gal(b1-4)GlcNAc
In short: as §1

[18] = target: Gal(b1-4)GlcNAc(b1-2)[Gal(b1-4)GlcNAc(b1-4)]Man(a1-3)[Gal(b1-4)GlcNAc(b1-2)[Gal(b1-4)GlcNAc(b1-6)]Man(a1-6)]Man(b1-4)GlcNAc(b1-4)GlcNAc
In short: as §1

[19] = target: Gal(b1-4)GlcNAc(b1-2)[Gal(b1-4)GlcNAc(b1-6)]Man(a1-6)[Gal(b1-4)GlcNAc(b1-2)Man(a1-3)]Man(b1-4)GlcNAc(b1-4)[Fuc(a1-6)]GlcNAc
In short: as §1

[20] = target: Gal(b1-4)GlcNAc(b1-3)Gal(b1-3)GalNAc
In short: as §1

[21] = target: Gal(b1-4)GlcNAc(b1-3)Gal(b1-4)[Fuc(a1-3)]GlcNAc(b1-3)Gal(b1-4)[Fuc(a1-3)]GlcNAc
In short: as §1

[22] = target: Gal(b1-4)GlcNAc(b1-6)GalNAc
In short: as §1

[23] = target: Gal3S(b1-4)[Fuc(a1-3)]GlcNAc
In short: as §1

Gal6S(b1-4)GlcNAc = target: Gal6S(b1-4)GlcNAc
In short: as §1

GalNAc(a1-3)Gal = target: GalNAc(a1-3)Gal
In short: as §1

B1: MGL2 (Mus musculus), Q8JZN1 (protein)
chain: MTMRYENFQNLEREEKNQEMRNGDKKGGMESPKFALIPSQSFLWRILSWTHLLLFSLGLSLLLLVVISVIGSQNSQLRRDLGTLRAILDNTTSKIKAEFQSLDSRADNFEKGISSLKVDVEDHRQELQAGRDLSQKVTSLESTLEKREQALKTDLSDLTDHVQQLETDLKALTCQLANLKNNGSEVACCPLHWTEHEGSCYWFSESEKSWPEADKYCRLENSHLVVVNSLEEQNFLQNRLANVLSWMGLTDQNGPWRWVDGTDFDKGFKNWRPLQPDNWHGHMLGGGEDCAHFSYDGRWNDDVCQRHYHWICETELGKASSAHSPQLIASVP
For B1, the “glycan array binding signal (z-score)” value [1] was -0.201, the “glycan array binding signal (z-score)” value [2] was -0.188 and the “glycan array binding signal (z-score)” value [3] was -0.106. The “glycan array binding signal (z-score)” value [4] was 1.79, the “glycan array binding signal (z-score)” value [5] was 0.028 and the “glycan array binding signal (z-score)” value [6] was -0.255. The “glycan array binding signal (z-score)” value [7] was 0.323, the “glycan array binding signal (z-score)” value [8] was -0.162 and the “glycan array binding signal (z-score)” value [9] was -0.252. For the same binder, the “glycan array binding signal (z-score)” value [10] was -0.211, the “glycan array binding signal (z-score)” value [11] was 12.2 and the “glycan array binding signal (z-score)” value (Fuc(a1-4)GlcNAc) was 0.024. The “glycan array binding signal (z-score)” value [12] was -0.193, the “glycan array binding signal (z-score)” value (Gal(a1-3)GalNAc) was -0.18 and the “glycan array binding signal (z-score)” value (Gal(b1-3)Gal(b1-4)GlcNAc) was -0.137. For the same binder, the “glycan array binding signal (z-score)” value [13] was 0.067, the “glycan array binding signal (z-score)” value [14] was -0.097 and the “glycan array binding signal (z-score)” value [15] was -0.035. For the same binder, the “glycan array binding signal (z-score)” value [16] was 2.02, the “glycan array binding signal (z-score)” value (Gal(b1-4)Gal) was -0.267 and the “glycan array binding signal (z-score)” value (Gal(b1-4)Glc6S) was -0.225. The “glycan array binding signal (z-score)” value [17] was -0.091, the “glycan array binding signal (z-score)” value [18] was -0.247 and the “glycan array binding signal (z-score)” value [19] was -0.193. The “glycan array binding signal (z-score)” value [20] was -0.14, the “glycan array binding signal (z-score)” value [21] was -0.1 and the “glycan array binding signal (z-score)” value [22] was 3.5. For the same binder, the “glycan array binding signal (z-score)” value [23] was -0.228, the “glycan array binding signal (z-score)” value (Gal6S(b1-4)GlcNAc) was -0.276 and the “glycan array binding signal (z-score)” value (GalNAc(a1-3)Gal) was 1.48.
